PubChem BioAssay (NCI)
The panel holds about 79,000 compounds, 15% with a hit somewhere; the sample as a whole holds those more often. Unmarked numbers belong to inactive results. Rule as the data show it: active = growth inhibition above about 70%; inactive = the rest.

Assay: NCI Yeast Anticancer Drug Screen. Data for the bub3 strain (AID 167)
Conditions: S. cerevisiae bub3 mutant strain, at 50.0 µM, stronger effect = higher value
In short: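 Mutant yeast screening strain plus compound; vehicle-treated cultures serve as the 0% inhibition reference.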
Work on `CC(=O)Oc1ccc[nH]c1=O` yielded a growth inhibition of 14.3%. `Nc1nc(N)c(CCCCc2ccc([N+](=O)[O-])cc2)c(N)n1` gave a growth inhibition of -1.4%. `O=[N+]([O-])c1ccc(C(O)C(c2ccccc2)S(=O)(=O)N2CCCCC2)cc1` (stereo not given) showed a growth inhibition of -0.5%. Work on `CC1CC(=O)Nc2ncnc(N)c21` (stereo not given) yielded a growth inhibition of 5.3%. `CCC(=O)NCCc1ccccc1` showed a growth inhibition of -5.8%. `Cc1nc2ccccc2nc1CC(=N)c1ccccc1` showed a growth inhibition of 35.7%. Compound `COc1ccc(C2C(Cl)C(=O)N2NC(=O)c2ccc(NC(C)=O)cc2)cc1` (stereo not given) has a growth inhibition of -50%. `CC1CCC2C1(C)CCC1C2(C)CCC2(C)C3CC(C)(C)CCC3(C)CCC12C` (stereo not given) gave a growth inhibition of -26.4%. `Cc1cccc(NS(=O)(=O)c2ccc3c(c2)OCCOCCOCCOCCO3)c1` gave a growth inhibition of -11.4%. For `Oc1ccccc1-c1nnc2n1N=C(c1ccc(-c3ccccc3)cc1)CS2`, the growth inhibition was -6.95%. `CCCCOCCC1CCNCC1` gave a growth inhibition of -48%. `CCOC(CN(C)C)OCC` gave a growth inhibition of -5.8%. In the case of `COc1ccc(N=C2c3cc([N+](=O)[O-])ccc3-c3c2cccc3[N+](=O)[O-])cc1`, the growth inhibition is reported as 3.45%. With `C=CCSC(=S)Nc1nc2ccc(C)cc2s1` the growth inhibition was -2.05%. In the case of `NS(=O)(=O)c1ccc(Nc2c3ccccc3nc3cc(Cl)ccc23)cc1`, the growth inhibition is reported as -8.5%. For `NC(=S)N/N=C1\C(=O)N(CCc2ccccc2)C(=O)C1C(=O)NCCc1ccccc1` (stereo not given), the growth inhibition was -5.8%. In the case of `O=S1(=O)OCCC1C(O)(c1ccccc1)c1ccccc1` (stereo not given), the growth inhibition is reported as 11.2%. With `CCN(CC)CC(C)(C)C=O` the growth inhibition was -7.55%. `COC(=O)/C(=C/c1ccc(OC)cc1)C(C(=O)O)=C1CCCCC1` showed a growth inhibition of 2.25%. For `CN(C)S(=O)(=O)c1ccc(CCc2ccc(S(=O)(=O)N(C)C)cc2)cc1`, the growth inhibition was 6.35%. `COC(=O)/C(C#N)=C(\C)CC(C)C` showed a growth inhibition of -24.4%. `Nc1ccc2nc(-c3ccccc3)[nH]c2c1` gave a growth inhibition of 0.6%. For `O=C(CN1C(=O)CC(NC(=O)OCc2ccccc2)C1=O)NCC(=O)Oc1ccc([N+](=O)[O-])cc1` (stereo not given), the growth inhibition was 4%. `CCn1c(C)[n+](CCCOS(=O)(=O)[O-])c2ccccc21` gave a growth inhibition of 4.6%. For `CCCCCCCSc1nc2ccc(N=Cc3ccccc3O)cc2s1`, the growth inhibition was -0.9%. With `CC1=C(CCC(C)CO)OC2CC3C4CC=C5CC(O)CCC5(C)C4CCC3(C)C12` (stereo not given) the growth inhibition was 6.3%. `COc1ccc(Cl)cc1NC(=O)Oc1ccccc1C(N)=O` showed a growth inhibition of 40.6%. `COC(=O)C(=O)[C@@H](O)[C@H](O)[C@@H](O)CO` gave a growth inhibition of 25.7%. With `O=C1C2CCCC2C1(c1ccccc1)c1ccccc1` (stereo not given) the growth inhibition was 49.9%. With `C=C1C(=O)OC2CC(C)C3CC(OCCCl)OC(OCCCl)C3(C)CC12` (stereo not given) the growth inhibition was 5.65%. In the case of `CCC(O)C1CCCCC1O` (stereo not given), the growth inhibition is reported as 15.2%. `c1ccc(-c2nnc3nn4c(-c5ccccc5)cnnc4c3c2-c2ccccc2)cc1` showed a growth inhibition of -6.05%. Work on `CCCCc1[nH]nc(-c2n[nH]c(CCCC)c2C)c1C` yielded a growth inhibition of 18.6%. `Cc1ccc(S(=O)(=O)OC(c2ccccc2)c2ccccc2)cc1` showed a growth inhibition of 0%. Work on `S=C1NC=CC(S)N1` (stereo not given) yielded a growth inhibition of 11.2%. Compound `COc1cc(OC)c(NC(=O)C(Cl)(Cl)Cl)cc1Cl` has a growth inhibition of 30.9%. `CC(=O)OCC1OC(OC(C)=O)C(NC(=S)N(C)N=O)C(OC(C)=O)C1OC(C)=O` (stereo not given) gave a growth inhibition of -19.3%. In the case of `CCOC1=C/C(=N\NC(N)=O)CCC1`, the growth inhibition is reported as 3.95%. In the case of `COc1cc2c(c(C3(O)C(=O)N(C)c4ccccc43)c1OC)OCO2` (stereo not given), the growth inhibition is reported as -52.6%. Work on `C=C(Cl)C(C)(Cl)CCC(Cl)C(C)(C)Cl` (stereo not given) yielded a growth inhibition of 32.2%.

Assay: NCI Yeast Anticancer Drug Screen. Data for the mlh1 rad18 strain (AID 175)
Conditions: S. cerevisiae mlh1 rad18 strain growth inhibition; at 50.0 µM; stronger effect = higher value
In short: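 Vehicle-treated cultures served as the reference for growth inhibition in a yeast strain carrying DNA damage repair alterations exposed to each compound.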
Work on `CC(=O)Oc1ccc[nH]c1=O` yielded a growth inhibition of 2.4%. In the case of `Nc1nc(N)c(CCCCc2ccc([N+](=O)[O-])cc2)c(N)n1`, the growth inhibition is reported as -21.3%. Compound `O=[N+]([O-])c1ccc(C(O)C(c2ccccc2)S(=O)(=O)N2CCCCC2)cc1` (stereo not given) has a growth inhibition of 24.9%. Compound `CC1CC(=O)Nc2ncnc(N)c21` (stereo not given) has a growth inhibition of -9%. In the case of `CCC(=O)NCCc1ccccc1`, the growth inhibition is reported as -10.4%. Compound `Cc1nc2ccccc2nc1CC(=N)c1ccccc1` has a growth inhibition of 17.8%. `COc1ccc(C2C(Cl)C(=O)N2NC(=O)c2ccc(NC(C)=O)cc2)cc1` (stereo not given) gave a growth inhibition of -54%. With `CC1CCC2C1(C)CCC1C2(C)CCC2(C)C3CC(C)(C)CCC3(C)CCC12C` (stereo not given) the growth inhibition was -11.2%. `Cc1cccc(NS(=O)(=O)c2ccc3c(c2)OCCOCCOCCOCCO3)c1` showed a growth inhibition of -9.45%. `Oc1ccccc1-c1nnc2n1N=C(c1ccc(-c3ccccc3)cc1)CS2` showed a growth inhibition of 7.55%. For `CCCCOCCC1CCNCC1`, the growth inhibition was -24%. `CCOC(CN(C)C)OCC` gave a growth inhibition of 5.7%. Compound `COc1ccc(N=C2c3cc([N+](=O)[O-])ccc3-c3c2cccc3[N+](=O)[O-])cc1` has a growth inhibition of -7.2%. `C=CCSC(=S)Nc1nc2ccc(C)cc2s1` showed a growth inhibition of 2.1%. In the case of `NS(=O)(=O)c1ccc(Nc2c3ccccc3nc3cc(Cl)ccc23)cc1`, the growth inhibition is reported as -13.3%. Compound `NC(=S)N/N=C1\C(=O)N(CCc2ccccc2)C(=O)C1C(=O)NCCc1ccccc1` (stereo not given) has a growth inhibition of -15.2%. `O=S1(=O)OCCC1C(O)(c1ccccc1)c1ccccc1` (stereo not given) gave a growth inhibition of 16.9%. Work on `CCN(CC)CC(C)(C)C=O` yielded a growth inhibition of 15.1%. With `COC(=O)/C(=C/c1ccc(OC)cc1)C(C(=O)O)=C1CCCCC1` the growth inhibition was -8.9%. `CN(C)S(=O)(=O)c1ccc(CCc2ccc(S(=O)(=O)N(C)C)cc2)cc1` showed a growth inhibition of 6.2%. `COC(=O)/C(C#N)=C(\C)CC(C)C` gave a growth inhibition of -9%. `Nc1ccc2nc(-c3ccccc3)[nH]c2c1` showed a growth inhibition of -3.8%. In the case of `O=C(CN1C(=O)CC(NC(=O)OCc2ccccc2)C1=O)NCC(=O)Oc1ccc([N+](=O)[O-])cc1` (stereo not given), the growth inhibition is reported as 22.1%. With `CCn1c(C)[n+](CCCOS(=O)(=O)[O-])c2ccccc21` the growth inhibition was -6.05%. `CCCCCCCSc1nc2ccc(N=Cc3ccccc3O)cc2s1` showed a growth inhibition of -24.4%. `CC1=C(CCC(C)CO)OC2CC3C4CC=C5CC(O)CCC5(C)C4CCC3(C)C12` (stereo not given) showed a growth inhibition of 0.85%. `COc1ccc(Cl)cc1NC(=O)Oc1ccccc1C(N)=O` showed a growth inhibition of 3.1%. In the case of `COC(=O)C(=O)[C@@H](O)[C@H](O)[C@@H](O)CO`, the growth inhibition is reported as 23.6%. For `O=C1C2CCCC2C1(c1ccccc1)c1ccccc1` (stereo not given), the growth inhibition was 10.8%. In the case of `C=C1C(=O)OC2CC(C)C3CC(OCCCl)OC(OCCCl)C3(C)CC12` (stereo not given), the growth inhibition is reported as -6.2%. Compound `CCC(O)C1CCCCC1O` (stereo not given) has a growth inhibition of 2.45%. With `c1ccc(-c2nnc3nn4c(-c5ccccc5)cnnc4c3c2-c2ccccc2)cc1` the growth inhibition was 1.5%. `CCCCc1[nH]nc(-c2n[nH]c(CCCC)c2C)c1C` showed a growth inhibition of 27.9%. For `Cc1ccc(S(=O)(=O)OC(c2ccccc2)c2ccccc2)cc1`, the growth inhibition was -28.8%. With `S=C1NC=CC(S)N1` (stereo not given) the growth inhibition was -1.35%. Work on `COc1cc(OC)c(NC(=O)C(Cl)(Cl)Cl)cc1Cl` yielded a growth inhibition of 27.4%. `CC(=O)OCC1OC(OC(C)=O)C(NC(=S)N(C)N=O)C(OC(C)=O)C1OC(C)=O` (stereo not given) gave a growth inhibition of -40.3%. For `CCOC1=C/C(=N\NC(N)=O)CCC1`, the growth inhibition was 0.1%. Compound `COc1cc2c(c(C3(O)C(=O)N(C)c4ccccc43)c1OC)OCO2` (stereo not given) has a growth inhibition of 4.9%. With `C=C(Cl)C(C)(Cl)CCC(Cl)C(C)(C)Cl` (stereo not given) the growth inhibition was 25.3%.
